From PubChem
KCNQ2 pot: enhances the rat KCNQ2 potassium channel; O88943; CHO-K1 KCNQ2, FluxOR thallium flux fluorescence; stronger effect = higher value; B-score at 10 µM; hit rate 0.54% among 310,000; AID 2239;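 active means fluorescence ratio B-score at least 3 SD of library B-scores, with initial fluorescence B-score within 3 of them, cut at about 5.3 in these data; same plate scores as AID 2156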;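 further: B-score of peak minus minimum over baseline fluorescence ratio after K+ and Tl+ stimulus; positive B-score means potentiation of KCNQ2 with more thallium influx and brighter signal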
KCNQ2 inh: blocks the rat KCNQ2 potassium channel; hit rate 1.1% among 310,000; CHO-K1 KCNQ2, FluxOR thallium flux, 20 min; stronger effect = lower value; B-score at 10 µM; AID 2156; O88943;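 active means fluorescence ratio B-score at most minus 3 library SDs, with starting brightness B-score within 2 library SDs, cut at about -5.5 in these data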
* marks the source's active call; other numbers are inactive results; i = inactive; . = no result shown. Sampled rows, rich in hits. Any-hit rate of the full collection: about 1.6%.

SMILES	KCNQ2 pot	KCNQ2 inh
CCc1nn(C(C)C(=O)N2CC(C)CC(C)C2)c(=O)c2cc3occc3n12 (stereo not given)	-8.1	-8.1*
S=C(NCCCN1CCOCC1)N1CCN(c2nc(-c3ccc(Cl)cc3)cs2)CC1	.	i
Cc1nn(C(C)C(=O)N2CCN(c3ccccn3)CC2)c(=O)c2cc3occc3n12 (stereo not given)	1	i
COc1ccccc1-c1cc(C(F)(F)F)nc(N2CCCC2)n1	0.01	i
O=C(N/N=C/c1ccc(O)cc1O)c1ccc(NC(=O)C2CCCCC2)cc1	1	i
Cc1ccc(-n2c(=S)[nH]c3sc4c(c3c2=O)CCC4)cc1	2	i
CCCCNS(=O)(=O)c1cc2c3c(c1)CCN3C(=O)CC2	0.03	i
CCOc1ccccc1NC(=O)c1nc(S(=O)(=O)Cc2cccc(C)c2)ncc1Cl	0.76	i
Cc1ccc(NC(=O)NCC2CCN(Cc3cc(C)ccc3Cl)CC2)c(C)c1	4.8	i
CCCNc1cc(=S)nc(N)[nH]1	0.72	i
CCn1c(C)c(C)c2cc(C(=O)N3CCc4ccccc4C3)ccc21	-6	-6*
Cc1cn2c(=O)c(C(=O)N3CCN(c4ccccc4)CC3)cnc2s1	.	i
O=C(CCCCn1c(=O)[nH]c2ccsc2c1=O)NCCc1ccccc1	1.2	i
Cc1cc(C(C)(C)C)oc1C(=O)N(CC(=O)NC1CCCC1)Cc1ccccc1Cl	-6.2	-6.2*
CN(C)S(=O)(=O)c1ccc(N2CCCC2)c(C(=O)NNC(=O)COc2ccccc2Cl)c1	.	i
Cc1ccc(CSc2nc3ccsc3c(=O)n2Cc2ccccn2)cc1	-6.2	-6.2*
CC(C)c1ccc(C(=O)NCCCN2CCOCC2)cc1	.	i
CNC(=S)N1CCN(c2nc3ccccc3s2)CC1	.	i
CCOC(=O)c1c(NC(=O)/C=C\C(=O)O)sc(C)c1-c1ccccc1	0.68	i
COc1ccc(NC(=O)COc2cc(C)cc(C)c2)cc1S(=O)(=O)N1CCCCC1	.	i
CCOc1ccc(Nc2cc(C)nc3ccc(C)cc23)cc1	.	i
O=[N+]([O-])c1ccc2nc(SCc3ccccc3Cl)sc2c1	-9.9	-9.9*
COc1ccc(-c2nc(NC(=O)c3[nH]c(C)c(C(C)=O)c3C)sc2C)cc1	-6.5	-6.5*
O=C(NC1CCCCNC1=O)c1ccco1 (stereo not given)	0.7	i
Oc1ccc2ccccc2c1CN1CCN(c2ccccc2F)CC1	13*	i
SMILES	KCNQ2 pot	KCNQ2 inh
C/C(=C/c1ccccc1)C(=O)N1CCN(c2ccccc2F)CC1	.	i
CCOC(=O)C(Cc1ccccc1)C(=O)Nc1cccc2ccccc12 (stereo not given)	-5.8	-5.8*
COc1ccc(NC(=O)NCCCCc2ccccc2)c(OC)c1	.	i
CCN(CC)C(=O)CSc1nc(-c2ccc(C)cc2)nc2c1COC(C)(C)C2	-7.4	-7.4*
N=C1/C(=C/c2cccs2)C(=O)N=C2SN=C(SCc3ccccc3)N12	3.9	i
CCC1(c2ccccc2)C(=O)N(C(=O)OC(C)(C)C)N1C(=O)OC(C)(C)C (stereo not given)	-6.5	-6.5*
O=C(CSc1nnc(SCc2ccc(Cl)cc2)s1)N/N=C/c1c(Cl)cccc1Cl	5.4*	i
CC(=O)N1CCn2c3c(c4cc(C)ccc42)CCCC31 (stereo not given)	0.68	i
CCN(c1ccc(OC)cc1)S(=O)(=O)c1nnc(NC(=O)COc2ccc(F)cc2)s1	.	i
Cc1ccc(C(c2ccc(C)o2)c2cccc([N+](=O)[O-])c2O)o1	.	i
CCOc1ccccc1-c1ccc(C(=O)NCc2ccccc2)o1	-5.8	-5.8*
COc1ccc(-n2nc3c(c2NC(=O)COc2ccccc2F)CS(=O)(=O)C3)cc1	0.19	i
CCOC(=O)C1CCCN(C(=O)c2cc(-c3ccc(C)cc3)nc3ccccc23)C1 (stereo not given)	-5.6	-5.6*
COc1ccccc1C(=O)NC(=Nc1nc2ccccc2o1)NC(=O)c1ccccc1OC	-14	-14*
Cc1ccc(N(C(=O)NC2CCCCC2)C2=NCCCCC2)cc1	-5.8	-5.8*
Cc1ccc(Oc2ccc(S(=O)(=O)N3CCOCC3)cc2C(N)=O)cc1C	0.35	i
COc1ccc(/C(N)=N/OC(=O)Cc2cccs2)cc1	-7	-7*
CC(C)c1nn2c(=O)cc(COc3cccc(NC(=O)c4ccco4)c3)nc2s1	0.23	i
Brc1cccc(CN2CCCCCC2)c1	0.57	i
O=C(NCCCN1CCCC1=O)c1cc(-c2cccnc2)nc2ccc(Cl)cc12	-6.5	-6.5*
COc1ccc(-c2cc(C(=O)NCC(c3ccccc3)N(C)C)c3ccccc3n2)cc1OC (stereo not given)	.	i
Cc1noc(C)c1CSc1ncnc2sc(C)c(C)c12	1.1	i
O=C(CSc1nc2scc(-c3ccccc3)c2c(=O)[nH]1)N1CCOCC1	.	i
